Source: PubChem BioAssay (several laboratories)
PLK1 inh: PLK1 (human) kinase inhibition. inhibition, % at 10 µM. P53350. recombinant PLK1 kinase, TR-FRET peptide phosphorylation. actives 0.53% (n = 97,000);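 active = inhibition of 50% or more in the single-concentration screen; inactive = inhibition below 50%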
CYP2C9 inhib: inhibitors of human CYP2C9; actives 20% (n = 96,000); CYP2C9 Supersomes, luciferin-H conversion, luminescence; AID 777; inhibition, % at 5 µM;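 active = blocking of liver enzyme CYP2C9 beyond about 50% at 5 µM, limit read from the data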
CYP2C9 act: activators of human CYP2C9; recombinant CYP2C9, luciferin-H conversion, luminescence; stronger effect = higher value; factor 1 = untreated enzyme, 0 = blocked; actives 1.4% (n = 96,000); activation factor at 5 µM; P11712; AID 1024;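 active = activation factor of 2 or more for CYP2C9 at a 5 µM dose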
PLK1 PBD inh: inhibitors of human Plk1 polo box domain binding. AID 693. inhibition, %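 (tested at about 20 µM)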. Plk1 PBD phosphopeptide binding, fluorescence polarization. actives 0.13% (n = 97,000). P53350; in the data active = inhibition above about 34%, passing the limit was not always enough
CYP2C19 activ: activators of human cytochrome P450 2C19; P33261; recombinant CYP2C19, luciferin-H EGE luminescence; stronger effect = higher value; 0 = fully inhibited enzyme, 1 = untreated enzyme; activation factor at 5 µM; 96,000 tested, under 10 active;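 active = activation factor of at least 2 at 5 µM in the primary screen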
Target sequence (P33261 whole entry, looked up): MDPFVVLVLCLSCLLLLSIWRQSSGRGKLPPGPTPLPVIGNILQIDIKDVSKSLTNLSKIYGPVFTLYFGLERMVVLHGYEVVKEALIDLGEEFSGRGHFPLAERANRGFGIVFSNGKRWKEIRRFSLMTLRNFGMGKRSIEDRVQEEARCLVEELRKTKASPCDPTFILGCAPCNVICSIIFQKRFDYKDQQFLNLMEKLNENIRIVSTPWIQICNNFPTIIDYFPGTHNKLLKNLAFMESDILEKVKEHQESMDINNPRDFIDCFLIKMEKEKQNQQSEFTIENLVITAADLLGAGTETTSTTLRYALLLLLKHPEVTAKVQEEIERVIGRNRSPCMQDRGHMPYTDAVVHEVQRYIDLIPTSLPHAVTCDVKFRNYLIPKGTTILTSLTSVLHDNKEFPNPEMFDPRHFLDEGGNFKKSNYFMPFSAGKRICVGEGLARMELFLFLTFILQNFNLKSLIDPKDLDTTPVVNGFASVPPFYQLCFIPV
CYP2C19 inh: human CYP2C19 inhibition; P33261; CYP2C19 Supersomes, luciferin-H EGE luminescence, 30 min; inhibition, % at 5 µM; actives 21% (n = 96,000); AID 778;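 active = CYP2C19 inhibition above a set limit at 5 µM in the primary screen, cut at about 50% in these data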
Each line names hits and unclear results; the compound was inactive in the other large screens. Shown are actives, neighbours in structure and some others; about 28% of the full set was active somewhere.

COC(=O)c1cc(Br)c(=O)n(-c2ccc(F)cc2)c1	CYP2C19 inh 89
CCOC(=O)N1CCC2(CC1)C(C#N)=C(N)OC1=C2C(=O)CC(C)C1 (centres undefined)	CYP2C9 inhib 68
CN(C)c1oc(-c2ccccc2Cl)nc1C#N	CYP2C9 act 2.8, CYP2C19 inh 62
CCCCn1cnc2c(cnn2-c2ccc(F)cc2)c1=O	CYP2C9 inhib 56
CCC(C)(C(=O)NC1CCCCC1)N(Cc1ccco1)C(=O)c1ccc2c(c1)OCO2 (centres undefined)	CYP2C9 inhib 60.3, CYP2C19 inh 83.4
Cc1sc(NC(=O)CSc2nc(N)n(CC(=O)c3ccccc3)n2)c(C#N)c1C	CYP2C9 inhib 98, CYP2C19 inh 93
Cc1ccccc1N1CCN(C(=O)c2ccc(Oc3ccc(C(F)(F)F)cn3)cc2)CC1	CYP2C9 inhib 76
CCOC(=O)c1cc2sccc2n1CC(=O)N1CCN(C(=O)c2ccco2)CC1	none
CSc1nc(NC(C)C)nc(N2CCOCC2)n1	none
COc1ccc(CNC(=O)c2cccc(N3CCCC3=O)c2)cc1	CYP2C9 inhib 71, CYP2C19 inh 72
CSc1ccccc1NC(=O)CN(c1cccc(C)c1)S(C)(=O)=O	CYP2C9 inhib 53.3, CYP2C19 inh 50.6 (no result: PLK1 inh, PLK1 PBD inh)
COc1ccccc1CNc1ncnc2c1nnn2Cc1ccccc1	CYP2C19 inh 54.7
O=C(c1ccccc1OCc1ccccc1Br)N1CCN(c2ncccn2)CC1	CYP2C9 inhib 99, CYP2C19 inh 97
COCCNC(=O)COc1ccc(Oc2ccccc2)cc1	none
COc1cc2c(cc1OC)C(c1ccccc1)N(C(=O)CCl)CC2 (centres undefined)	none
Cc1ccc2nc(-c3ccc4c(c3)OCCO4)cc(C(=O)O)c2c1	CYP2C9 inhib 81
Cc1ccc(NS(=O)(=O)c2ccc(OCC(=O)Nc3cccc([N+](=O)[O-])c3)c(C)c2)cc1	CYP2C9 inhib 89, CYP2C19 inh 52
CC(=O)c1cccc(NC(=S)NCCC2=CCCCC2)c1	none (no result: CYP2C9 inhib, CYP2C9 act, CYP2C19 activ, CYP2C19 inh)
CC(C)Cn1c(SCC(=O)c2c(N)n(C)c(=O)n(C)c2=O)nc2ccccc21	none
COc1ccc(N2CCN(C(=O)CCCC3=NS(=O)(=O)c4ccccc4N3)CC2)cc1	none
CCOc1ccc(-n2c(SCC(=O)Nc3ccc4c(c3)OCO4)nc3c(c2=O)SCC3)cc1	CYP2C9 inhib 59 (no result: PLK1 inh, PLK1 PBD inh)
COc1ccc(Cc2noc(-c3ccc(C)cc3)n2)cc1	none
CCCC(C)C(=O)Nc1ccc2c(c1)OCCO2 (centres undefined)	none
O=C(CNS(=O)(=O)c1ccc(F)cc1)N1CCN(c2ccccc2)CC1	none
CNC(=O)CN(c1ccc(C(C)C)cc1)S(C)(=O)=O	CYP2C19 inh 60.7
Cc1ccccc1C(=O)N1CCc2ccccc2C1	none (no result: CYP2C19 activ, CYP2C19 inh)
Cc1cccc(Nc2nc(N)nc(CN3CCN(C)CC3)n2)c1	CYP2C9 inhib 95.8
CCc1nnc(NS(=O)(=O)c2ccc(N/C=C\C(=O)c3ccc(C)cc3)cc2)s1	CYP2C9 inhib 88
Cc1cccc(N2CCN(C(=O)C3CCN(S(=O)(=O)c4cccnc4)CC3)CC2)c1C	none
O=S(=O)(NCc1ccc2c(c1)OCO2)c1ccc2c(c1)oc1ccccc12	none
CCCNC(=O)c1ccc2snnc2c1	none (no result: CYP2C9 inhib, CYP2C9 act, CYP2C19 activ, CYP2C19 inh)
Clc1ccc(CSc2nnc(-c3ccc4c(c3)OCO4)o2)cc1	CYP2C9 inhib 50
CCC(C)NC(=O)C1CCN(S(=O)(=O)N2CCCC2)CC1 (centres undefined)	none (no result: PLK1 inh, PLK1 PBD inh)
N#CC1=C(N)Oc2cc(O)ccc2C1c1ccncc1 (centres undefined)	CYP2C9 inhib 92, CYP2C19 inh 84
Cc1ccc(NC(=O)N(Cc2cccnc2)Cc2ccco2)cc1C	CYP2C9 inhib 78.4, CYP2C19 inh 96.0
CCC(=O)N1CCc2cc(S(=O)(=O)N3CCc4ccccc43)ccc21	none
CN1CCc2nc(SCC(=O)Nc3cccc(F)c3)c(C#N)c(-c3cccs3)c2C1	CYP2C9 inhib 100, CYP2C19 inh 95
O=S(=O)(Nc1ccc(Cl)c(C(F)(F)F)c1)c1cnc[nH]1	CYP2C9 inhib 99, CYP2C19 inh 96 (no result: PLK1 inh, PLK1 PBD inh)
O=C(OCCN1C(=O)c2ccccc2C1=O)c1cccc(OC(F)F)c1	CYP2C19 inh 90.2
COc1cccc(NC(=O)CSc2nnc(-c3cc(-c4ccccn4)nc4ccccc34)o2)c1	none
O=C(Oc1cccc2c(O)cccc12)c1ccccc1	CYP2C9 inhib 73, CYP2C19 inh 84
CC(C)(C)NC(=O)CSc1n[nH]c(=O)n1-c1ccccc1	none (no result: PLK1 inh, PLK1 PBD inh)
CC1(C)Cc2c(cnn2-c2ccccc2)C(=O)/C1=N\NC(=O)c1ccccc1O	CYP2C19 inh 51
CC(=O)Nc1ccc(-c2nnc(SCc3ccc(C)cc3)n2C)cc1	none
CC1CCCCC12NC(=O)N(CC(=O)NC(=O)NCc1ccco1)C2=O (centres undefined)	none
O=C(N/N=C/c1ccc(OC(=O)c2ccccc2)cc1)c1ccc(CN2CCOCC2)cc1	CYP2C9 inhib 59
Cc1ccc(C2(C)NC(=O)N(CC(=O)NC(=O)NC3CCCC3)C2=O)cc1 (centres undefined)	none
N#Cc1cc2ccccc2nc1SCC(=O)Nc1ccc(S(=O)(=O)N2CCCC2)cc1	CYP2C9 inhib 89.6
O=C(Nc1ccc2c(c1)OCO2)C1(S(=O)(=O)c2ccc(Cl)cc2)CC1	CYP2C9 inhib 84.7
Cc1c(C#N)c2ccccc2n1CC(=O)NCCc1c[nH]c2ccccc12	none
CCCC(=O)Nc1sc2c(c1C#N)CCCC2	CYP2C9 inhib 50.1
COc1ccc(CC(=O)OCC(=O)NC(=O)NC23CC4CC(CC(C4)C2)C3)cc1	CYP2C9 inhib 65.8
Cc1csc(NC(=O)c2ccoc2C)n1	CYP2C9 inhib 80.0, CYP2C19 inh 100.0
COCCOC(=O)c1c(C)nc(SCC(=O)Nc2ccc(OC)cc2)c(C#N)c1-c1ccco1	CYP2C9 inhib 54
Cc1cccc(-n2c(C)cc(/C=N/NC(=O)c3ccc(CN4CCOCC4)cc3)c2C)c1	CYP2C9 inhib 77
CC(C)Nc1nc(NC(C)(C)C)nc(Oc2ccc(=O)n(-c3ccccc3)n2)n1	none
CN(c1ccc(OCc2nnc(-c3ccccc3)o2)cc1)S(=O)(=O)c1ccccc1	CYP2C9 inhib 98, CYP2C19 inh 94
O=C(O)C1C2C=CC(C3CC23)C1C(=O)NCCc1ccccc1 (centres undefined)	none
O=C1c2ccccc2C(=O)N1CNc1ccccc1	none
CCOC(=O)COc1ccc(S(=O)(=O)Nc2ccc(C)cc2)cc1	CYP2C9 inhib 59.1
